Test in all cases: PBM binding z-score (relative to random genomic background probes); higher = stronger binding; sequences stand for … in GC…GCGATTGACAGCGTAGAATGAAGG
Experiment [1] concerns FXR:RXRa (NR concentration 270 nM, RXRa partner concentration 90 nM). In a few lines: (§1)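 Custom Agilent 4×180K protein-binding microarrays carried double-stranded probes, each with a 34-nt variable region. These regions held direct-repeat seeds, single-nucleotide variants, half-site ablations and random human genomic background sequences. Ligand-free nuclear receptor dimers were incubated on the arrays for 1 h, antibodies against each partner (one per run) detected binding, and scanned fluorescence was regression-normalized. Binding z-scores take the random background probes as reference.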

Experiment [2] has as its system LXRa:RXRa (NR concentration 270 nM, RXRa partner concentration 90 nM). In a few lines: as §1
The test system of experiment [3] is LXRa homodimer (NR concentration 270 nM). The method in brief: as §1
Experiment [4] relates to LXRb:RXRa (NR concentration 270 nM, RXRa partner concentration 90 nM). The method in brief: as §1
Experiment [5] concerns LXRb homodimer (NR concentration 270 nM). The method in brief: as §1
Experiment [6] has as its system PPARa:RXRa (NR concentration 270 nM, RXRa partner concentration 90 nM). The method in brief: as §1
Experiment [7] has as its system PPARg:RXRa (NR concentration 180 nM, RXRa partner concentration 90 nM). The method in brief:
as §1

For experiment [8], the system named is PPARg:RXRa 270nM:90nM, anti-RXR (NR concentration 270 nM, RXRa partner concentration 90 nM). The method in brief: as §1
Experiment [9] deals with PPARg:RXRa 30nM:10nM, anti-RXR (NR concentration 30 nM, RXRa partner concentration 10 nM). In a few lines:
as §1

Experiment [10] concerns PPARg:RXRa 90nM:30nM, anti-RXR (NR concentration 90 nM, RXRa partner concentration 30 nM). The method in brief: as §1
For experiment [11], the system named is PPARg:RXRa DBDmut IVT, anti-RXR (DBD mutation: RXRa K156A/R161A, NR concentration 270 nM, RXRa partner concentration 90 nM). The method in brief: as §1
Experiment [12] deals with PPARg:RXRa IVT, anti-PPARg (NR concentration 270 nM, RXRa partner concentration 90 nM). In a few lines: as §1
In experiment [13] the test system is PPARg DBDmut:RXRa IVT, anti-PPARg (DBD mutation: PPARg1 K132A/R137A, NR concentration 270 nM, RXRa partner concentration 90 nM). The method in brief:
as §1

For experiment [14], the system named is PPARg DBDmut IVT, anti-PPARg (DBD mutation: PPARg1 K132A/R137A, NR concentration 270 nM). In a few lines:
as §1

The test system of experiment [15] is PPARg homodimer (NR concentration 180 nM). The method in brief: as §1
Experiment [16] relates to PXR:RXRa (NR concentration 270 nM, RXRa partner concentration 90 nM). In a few lines: as §1
Experiment [17] concerns PXR homodimer (NR concentration 270 nM). The method in brief: as §1
Experiment [18] has as its system RARa:RXR (NR concentration 270 nM, RXRa partner concentration 90 nM). The method in brief: as §1
In experiment [19] the test system is RARa homodimer (NR concentration 270 nM). In a few lines: as §1
Experiment [20] deals with RARb:RXRa (NR concentration 270 nM, RXRa partner concentration 90 nM). In a few lines:
as §1

As for TGAATGAGGCTAAAGATCAGGGAACGTGGCGTCG, the PBM binding z-score in experiment [1] was -0.481; in [2] it was -0.541; in experiment [3], -0.699; in experiment [4], -0.926; in [5], -0.646; in experiment [6], 1.97. Besides, the PBM binding z-score in experiment [7] is 2.96; in [8], 4.9; in [9] it was 3.03; in experiment [10], 4.67; in experiment [11], -0.0886; in experiment [12], 1.02. The PBM binding z-score is 0.37 in experiment [13]; -0.283 in experiment [14]; -0.62 in experiment [15]; -0.523 in experiment [16]; -0.778 in experiment [17]; -0.214 in [18]. In addition, the values for the PBM binding z-score in experiment [19] and in experiment [20] were -0.864 and 0.177, respectively.
As for CCTGCTAGGTCATGGTCAGCTGATCTACAGTATG, the PBM binding z-score in experiment [1] is 4.51; in experiment [2], 2.68; in experiment [3] it was -0.139; in experiment [4], 2.21; in [5] it was -0.492; in [6], 3.96. The PBM binding z-score in [7] came out at 3.02; in [8], 3.1; in experiment [9] it was 0.862; in experiment [10], 2.09; in [11], 4.74; in experiment [12], 4.18. For the same sequence, the PBM binding z-score is 0.184 in [13]; 0.177 in experiment [14]; 2.39 in experiment [15]; 2.18 in experiment [16]; -0.463 in [17]; 2.89 in experiment [18]. The values for the PBM binding z-score in experiment [19] and in [20] were -0.136 and 4.21, respectively.
TCTTGCAGATCAACAGGAGGTTAAGAAAGATCGA: the PBM binding z-score was -0.0407 in [1]; 0.769 in experiment [2]; 0.0202 in [3]; 0.679 in experiment [4]; -0.645 in experiment [5]; 1.11 in experiment [6]. Moreover, the PBM binding z-score was -0.141 in experiment [7]; 0.718 in [8]; 1.89 in experiment [9]; 1.63 in experiment [10]; 0.996 in experiment [11]; 0.188 in experiment [12]. Moreover, the PBM binding z-score was 0.472 in [13]; 0.407 in [14]; -0.378 in [15]; 0.713 in [16]; -0.172 in experiment [17]; 0.812 in experiment [18]. Also, the PBM binding z-score in [19] is -0.193; in experiment [20], 0.489.
As to CCTCGTTGGTCAGGAGGTCACACACCGGATATGA, the PBM binding z-score in experiment [1] stood at 3.4; in experiment [2], 3.49; in experiment [3], 1.96; in experiment [4], 3.4; in experiment [5], 0.47; in [6], 4.22. Also, the PBM binding z-score in [7] worked out at 2.29; in experiment [8], 2.99; in experiment [9], 0.71; in experiment [10], 2.06; in [11], 0.408; in experiment [12], 2.72. The PBM binding z-score in [13] amounted to 0.14; in experiment [14] it was 0.13; in [15] it was 3.05; in experiment [16] it was 4.26; in [17], 0.821; in experiment [18], 4.73. The values for the PBM binding z-score in experiment [19] and in experiment [20] were 1.57 and 3.75, respectively.
As for CCTGCTAGGTAATGGTCAGCTAATCTACAGTATG, the PBM binding z-score was -0.151 in [1]; -0.438 in experiment [2]; -0.575 in [3]; -0.764 in experiment [4]; -0.48 in experiment [5]; -0.344 in experiment [6]. Besides, the PBM binding z-score is -0.182 in [7]; -0.104 in experiment [8]; -0.225 in experiment [9]; -0.424 in experiment [10]; 1.12 in experiment [11]; 0.132 in [12]. The PBM binding z-score was -0.293 in experiment [13]; -0.811 in experiment [14]; -0.722 in [15]; -0.534 in experiment [16]; -0.524 in experiment [17]; -0.39 in experiment [18]. Moreover, the PBM binding z-score worked out at 0.217 in experiment [19] and 0.113 in experiment [20].
Take TCTTGTAGATCAAAGGTTAAAAAAGCCGAAGCCT: the PBM binding z-score in experiment [1] stood at 1.88; in experiment [2] it was 2.35; in experiment [3], 0.549; in experiment [4], 2.44; in experiment [5] it was 0.41; in experiment [6], 4.79. In addition, the PBM binding z-score in experiment [7] is 8.35; in [8], 8.18; in experiment [9], 7.69; in experiment [10], 9.24; in [11], 2.16; in experiment [12], 3.58. Also, the PBM binding z-score in experiment [13] was 0.744; in experiment [14], 0.625; in experiment [15], 1.22; in experiment [16] it was 2.17; in [17], 0.0944; in experiment [18], 3.21. Further, the PBM binding z-score in experiment [19] is 0.327; in experiment [20], 1.69.

Values taken from the supplement of paper PMC6555819.
